From PubChem BioAssay come the findings set out here.

Records with an inconclusive call do not appear. For part of these data: Results with a measured potency or affinity are listed apart. The source made the active and inactive calls. Rule as the data show it: active = fluorescence slope change above about 50%; inconclusive = mostly about 31% to 49%; inactive = weaker than that.

For assay [1], the target named is ATP-dependent translocase ABCB1 (Homo sapiens) (UniProt P08183). As to the kind of experiment: MDR1 (ABCB1) efflux transporter inhibition, cell-based (AID 377). The note with it: MDR1-expressing cells, fluorescent substrate accumulation slope; stronger effect = higher value; concentration not given here.
Sequence of ATP-dependent translocase ABCB1 (Homo sapiens) (P08183 whole entry, looked up): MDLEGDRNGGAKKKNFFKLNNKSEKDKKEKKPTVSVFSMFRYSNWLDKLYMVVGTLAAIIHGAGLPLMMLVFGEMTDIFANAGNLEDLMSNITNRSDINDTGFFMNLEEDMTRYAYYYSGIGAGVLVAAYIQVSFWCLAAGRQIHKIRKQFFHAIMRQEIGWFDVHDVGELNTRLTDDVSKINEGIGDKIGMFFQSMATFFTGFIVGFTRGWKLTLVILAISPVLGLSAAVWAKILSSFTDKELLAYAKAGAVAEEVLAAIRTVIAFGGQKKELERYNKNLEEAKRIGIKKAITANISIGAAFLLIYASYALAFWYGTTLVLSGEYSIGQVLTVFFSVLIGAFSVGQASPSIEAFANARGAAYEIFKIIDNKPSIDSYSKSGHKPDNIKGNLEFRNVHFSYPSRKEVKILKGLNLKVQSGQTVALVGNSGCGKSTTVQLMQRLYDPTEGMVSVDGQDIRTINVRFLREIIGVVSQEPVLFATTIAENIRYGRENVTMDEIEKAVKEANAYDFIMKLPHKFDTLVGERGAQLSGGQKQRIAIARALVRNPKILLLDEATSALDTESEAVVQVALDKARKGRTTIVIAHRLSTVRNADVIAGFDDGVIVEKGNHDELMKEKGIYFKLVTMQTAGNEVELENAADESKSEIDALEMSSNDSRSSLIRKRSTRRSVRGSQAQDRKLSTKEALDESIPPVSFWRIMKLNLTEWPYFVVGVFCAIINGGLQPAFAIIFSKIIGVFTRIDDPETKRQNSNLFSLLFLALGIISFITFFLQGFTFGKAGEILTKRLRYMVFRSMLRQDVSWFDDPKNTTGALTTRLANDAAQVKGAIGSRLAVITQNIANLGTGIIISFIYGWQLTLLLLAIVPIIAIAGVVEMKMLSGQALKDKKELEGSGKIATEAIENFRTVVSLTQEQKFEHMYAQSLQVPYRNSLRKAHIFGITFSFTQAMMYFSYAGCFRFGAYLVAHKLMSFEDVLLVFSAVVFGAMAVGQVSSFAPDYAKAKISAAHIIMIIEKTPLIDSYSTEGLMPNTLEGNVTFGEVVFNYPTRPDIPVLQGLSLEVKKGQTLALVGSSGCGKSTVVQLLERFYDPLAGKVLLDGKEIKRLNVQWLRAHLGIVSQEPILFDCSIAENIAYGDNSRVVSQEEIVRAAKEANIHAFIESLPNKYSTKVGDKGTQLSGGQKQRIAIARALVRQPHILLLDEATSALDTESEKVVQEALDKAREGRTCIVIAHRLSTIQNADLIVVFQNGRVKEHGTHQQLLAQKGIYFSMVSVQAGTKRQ
Assay [2] can be described thus: polyglutamine-triggered caspase-3 activation inhibitors, cell-based (AID 1583). The note with it: polyglutamine-induced caspase-3 activation, cell assay; stronger effect = higher value;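 tested at 10 µM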.
Assay [3] in a line: suppressors of polyQ aggregation in yeast, 75Q-TubU reporter (AID 1593). As to conditions: Yeast 75Q polyglutamine aggregation reporter.
Assay [4] can be described thus: rescue of polyQ-huntingtin neuronal dysfunction in worms, whole organism, C. elegans mechanosensory neurons, N-terminal huntingtin (AID 1599). The note with it: touch response, stronger effect = higher value.
A short description of assay [5]: inhibitors of mitochondrial cytochrome c release, biochemical, purified mitochondria (AID 1603).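 Also: mouse liver mitochondria challenged with calcium chloride; signal normalized to the plate average as 100%.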 The note with it: stronger effect = lower value.
Assay [6] can be described thus: inhibitors of polyQ protein aggregation (AID 1604). The note with it: polyglutamine-induced protein aggregation inhibition assay; stronger effect = higher value; tested at 2.5 µM.

For the compound `O=NN(CCCl)C(=O)NCCCl`, the fluorescence slope change in assay [1] was 11.5% (inactive). Moreover, the inhibition in assay [2] is -31.5%. In addition, the score in assay [3] is 0.3. Moreover, the rescue above control in assay [4] is 5.39. In assay [5], the cytochrome c release ratio is 0.91. In assay [6], the inhibition of aggregation was found to be 72.2%.

`CCCCC(CC)CN1CN(CC(CC)CCCC)CC(C)(N)C1` (stereo unspecified): in assay [1], the fluorescence slope change is 61.9% (active). The inhibition in assay [2] is 22.5%. In assay [3], this compound had a score of 0.11. In assay [4], this compound yielded a rescue above control of 0. For the same compound, the cytochrome c release ratio in assay [5] is 0.41. Further, in assay [6], the inhibition of aggregation worked out at 1.83%.

For the compound `O=C(COc1ccc(Cl)cc1)N1CCN(Cc2ccc3c(c2)OCO3)CC1`, the fluorescence slope change in assay [1] was 134% (active). Also, the inhibition in assay [2] came to 60.9%. For the same compound, the score in assay [3] was determined as 1.15. The compound further showed a rescue above control in assay [4] of 29.5. Also, in assay [5], the cytochrome c release ratio was 1.17. For the same compound, the inhibition of aggregation in assay [6] was 63.9%.

`Cc1onc(-c2ccccc2Cl)c1C(=O)N[C@@H]1C(=O)N2[C@@H]1SC(C)(C)[C@@H]2C(=O)O`: in assay [1], the fluorescence slope change was 68% (active). Further, the inhibition in assay [2] is -3.1%. Moreover, the score in assay [3] stood at 1.4. The same compound had a rescue above control in assay [4] of 1.76. In addition, in assay [5], the cytochrome c release ratio was determined as 1.27. Also, the inhibition of aggregation in assay [6] stood at 77%.

`Cc1cccc(C)c1OCC(C)N` (stereo unspecified): the fluorescence slope change in assay [1] is 24.1% (inactive). In assay [2], the inhibition was -1.28%. In assay [3], this compound came in with a score of 1.39. In assay [4], this compound had a rescue above control of 0.83. For the same compound, in assay [5], the cytochrome c release ratio stood at 0.86. Besides, in assay [6], the inhibition of aggregation is 45.1%.

As to `CC(NCCC(c1ccccc1)c1ccccc1)c1ccccc1` (stereo unspecified), the fluorescence slope change in assay [1] is 200% (active). For the same compound, the inhibition in assay [2] turned out to be 36.8%. This compound showed a score in assay [3] of 1.04. Also, the rescue above control in assay [4] came out at 0. The cytochrome c release ratio in assay [5] worked out at 0.33. The inhibition of aggregation in assay [6] was -3.7%.

In the case of `NC(N)=NCCN1CCCCCCC1`, the fluorescence slope change in assay [1] was 125% (active). Moreover, the inhibition in assay [2] came to 22.4%. This compound gave a score in assay [3] of 1.49. The rescue above control in assay [4] is -4.52. The cytochrome c release ratio in assay [5] was 1.17. For the same compound, in assay [6], the inhibition of aggregation was found to be 35.2%.

In the case of `Nc1c(Br)cc(Br)cc1CNC1CCC(O)CC1` (stereo unspecified), in assay [1], the fluorescence slope change is 57.2% (active). For the same compound, the inhibition in assay [2] was -21.8%. In addition, in assay [3], the score was determined as 1.12. The compound further yielded a rescue above control in assay [4] of -1.56. Further, the cytochrome c release ratio in assay [5] came to 1.08. Besides, in assay [6], the inhibition of aggregation stood at 54.5%.

For the compound `COC(=O)Nc1nc2ccc(Sc3ccccc3)cc2[nH]1`, the fluorescence slope change in assay [1] is 52.1% (active). For the same compound, in assay [2], the inhibition amounted to 20.4%. For the same compound, the score in assay [3] was 0.64. In addition, the rescue above control in assay [4] was -1.52. Also, the cytochrome c release ratio in assay [5] was 0.87. Further, in assay [6], the inhibition of aggregation was found to be 6.35%.

As for `CC(C)(Oc1ccc(CCNC(=O)c2ccc(Cl)cc2)cc1)C(=O)O`, the fluorescence slope change in assay [1] was 88.6% (active). The inhibition in assay [2] was -1.59%. For the same compound, the score in assay [3] came to 1.19. The rescue above control in assay [4] is -10.8. For the same compound, the cytochrome c release ratio in assay [5] amounted to 0.96. Moreover, the inhibition of aggregation in assay [6] was determined as 61%.

`CCCOc1ccccc1-c1nc2n[nH]nc2c(=O)[nH]1`: the fluorescence slope change in assay [1] was 11.9% (inactive). Moreover, the inhibition in assay [2] is -7.12%. The compound also registered a score in assay [3] of 0.63. In addition, the rescue above control in assay [4] was 1.11. Further, in assay [5], the cytochrome c release ratio is 0.54. For the same compound, in assay [6], the inhibition of aggregation was 18.4%.

For orientation: inhibition means the drop in the measured response relative to a control, in per cent.
